# Test results published in PubChem BioAssay AID1159580 (chemical genetic matrix, 2015).
# The whole screen tested about 5,500 compounds, of which about 2,000 (36%) were called active. Inconclusive results (about 18%) are left out. The list shows a part of the results. A number with no mark means an inactive call. Cut-off read from the data, not from the text of the source: active = normalized growth mostly below about 0.91 (no sharp cut-off); inconclusive = no clear call, values can overlap the other calls; inactive = mostly above about 0.92.
# Test: chemical genetic growth profiling, strain panel (AID 1159580);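 note: tested at 20 µM; growth read once vehicle control cultures reached saturation at 30 °C; 1 = growth at the plate median or of vehicle wells; lower values mean less growth of the strain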
# Settings: growth OD
structure (smiles),measurement,setting,value
C/C=C(/C(=C/C)c1ccc(O)cc1)c1ccc(O)cc1,normalized growth,"S. cerevisiae deletion strains, locus YKL009W, strain mrt4, hits give low values",0.81 (active)
same,normalized growth,"S. cerevisiae deletion strains, locus YKL068W, hits give low values",0.961
same,normalized growth,"S. cerevisiae deletion strains, locus YKL085W, strain MDH1 (second series), hits give low values",0.764 (active)
same,normalized growth,"S. cerevisiae deletion strains, locus YKL085W, strain MDH1, hits give low values",0.764 (active)
same,normalized growth,"S. cerevisiae deletion strains, locus YKL160W, strain elf1, hits give low values",0.947
same,normalized growth,"S. cerevisiae deletion strains, locus YKL190W, strain CNB1, hits give low values",0.976
same,normalized growth,"S. cerevisiae deletion strains, locus YKR001C, strain vps1, hits give low values",0.531 (active)
same,normalized growth,"S. cerevisiae deletion strains, locus YKR026C, strain gcn3, hits give low values",0.986
same,normalized growth,"S. cerevisiae deletion strains, locus YKR091W, strain srl3, hits give low values",0.995
same,normalized growth,"S. cerevisiae deletion strains, locus YLL001W, strain dnm1, hits give low values",0.948
same,normalized growth,"S. cerevisiae deletion strains, locus YLL026W, hits give low values",0.969
same,normalized growth,"S. cerevisiae deletion strains, locus YLL041C, strain sdh2, hits give low values",0.965
same,normalized growth,"S. cerevisiae deletion strains, locus YLR027C, strain aat2, hits give low values",0.959
same,normalized growth,"S. cerevisiae deletion strains, locus YLR039C, strain RIC1, hits give low values",0.368 (active)
same,normalized growth,"S. cerevisiae deletion strains, locus YLR058C, strain SHM2, hits give low values",0.759 (active)
same,normalized growth,"S. cerevisiae deletion strains, locus YLR102C, strain apc9, hits give low values",0.991
same,normalized growth,"S. cerevisiae deletion strains, locus YLR113W, strain HOG1, hits give low values",0.985
same,normalized growth,"S. cerevisiae deletion strains, locus YLR221C, strain rsa3, hits give low values",0.982
same,normalized growth,"S. cerevisiae deletion strains, locus YLR258W, strain gsy2, hits give low values",0.996
same,normalized growth,"S. cerevisiae deletion strains, locus YLR262C, strain YPT6 (second series), hits give low values",0.659 (active)
same,normalized growth,"S. cerevisiae deletion strains, locus YLR262C, strain YPT6, hits give low values",0.292 (active)
same,normalized growth,"S. cerevisiae deletion strains, locus YLR268W, strain sec22, hits give low values",0.866 (active)
same,normalized growth,"S. cerevisiae deletion strains, locus YLR320W, strain mms22, hits give low values",0.978
same,normalized growth,"S. cerevisiae deletion strains, locus YLR330W, strain CHS5, hits give low values",0.724 (active)
same,normalized growth,"S. cerevisiae deletion strains, locus YLR342W, strain FKS1 (second series), hits give low values",0.683 (active)
same,normalized growth,"S. cerevisiae deletion strains, locus YLR342W, strain FKS1, hits give low values",0.943
same,normalized growth,"S. cerevisiae deletion strains, locus YLR357W, strain rsc2, hits give low values",0.989
same,normalized growth,"S. cerevisiae deletion strains, locus YLR370C, strain arc18, hits give low values",1
same,normalized growth,"S. cerevisiae deletion strains, locus YLR371W, strain rom2, hits give low values",0.453 (active)
same,normalized growth,"S. cerevisiae deletion strains, locus YLR384C, strain iki3, hits give low values",0.983
same,normalized growth,"S. cerevisiae deletion strains, locus YLR418C, strain cdc73, hits give low values",0.542 (active)
same,normalized growth,"S. cerevisiae deletion strains, locus YML016C, strain PPZ1, hits give low values",0.914 (active)
same,normalized growth,"S. cerevisiae deletion strains, locus YML032C, strain rad52, hits give low values",0.691 (active)
same,normalized growth,"S. cerevisiae deletion strains, locus YML120C, strain ndi1, hits give low values",0.909 (active)
same,normalized growth,"S. cerevisiae deletion strains, locus YML124C, strain tub3, hits give low values",0.971
same,normalized growth,"S. cerevisiae deletion strains, locus YMR058W, strain fet3, hits give low values",0.932
same,normalized growth,"S. cerevisiae deletion strains, locus YMR078C, strain ctf18, hits give low values",0.979
same,normalized growth,"S. cerevisiae deletion strains, locus YMR125W, strain sto1, hits give low values",0.924
same,normalized growth,"S. cerevisiae deletion strains, locus YMR129W, hits give low values",0.986
same,normalized growth,"S. cerevisiae deletion strains, locus YMR205C, strain PFK2, hits give low values",0.958
same,normalized growth,"S. cerevisiae deletion strains, locus YMR223W, strain ubp8, hits give low values",0.745 (active)
same,normalized growth,"S. cerevisiae deletion strains, locus YMR231W, strain pep5, hits give low values",0.975
same,normalized growth,"S. cerevisiae deletion strains, locus YMR263W, strain SAP30, hits give low values",0.851 (active)
same,normalized growth,"S. cerevisiae deletion strains, locus YMR307W, strain GAS1, hits give low values",0.336 (active)
same,normalized growth,"S. cerevisiae deletion strains, locus YNL067W, strain RPL9B, hits give low values",0.863 (active)
same,normalized growth,"S. cerevisiae deletion strains, locus YNL071W, strain lat1, hits give low values",0.906 (active)
same,normalized growth,"S. cerevisiae deletion strains, locus YNL183C, strain NPR1, hits give low values",0.971
same,normalized growth,"S. cerevisiae deletion strains, locus YNL209W, strain ssb2, hits give low values",1
same,normalized growth,"S. cerevisiae deletion strains, locus YNL233W, strain BNI4, hits give low values",0.76 (active)
same,normalized growth,"S. cerevisiae deletion strains, locus YNL248C, strain rpa49, hits give low values",0.951
same,normalized growth,"S. cerevisiae deletion strains, locus YNL250W, strain rad50, hits give low values",0.871 (active)
same,normalized growth,"S. cerevisiae deletion strains, locus YNL271C, strain bni1, hits give low values",0.899 (active)
same,normalized growth,"S. cerevisiae deletion strains, locus YNL298W, strain CLA4, hits give low values",0.629 (active)
same,normalized growth,"S. cerevisiae deletion strains, locus YNL307C, strain MCK1, hits give low values",0.707 (active)
same,normalized growth,"S. cerevisiae deletion strains, locus YNL322C, strain KRE1 (second series), hits give low values",0.985
same,normalized growth,"S. cerevisiae deletion strains, locus YNR049C, strain mso1, hits give low values",0.99
same,normalized growth,"S. cerevisiae deletion strains, locus YNR052C, strain pop2, hits give low values",0.383 (active)
same,normalized growth,"S. cerevisiae deletion strains, locus YOL006C, strain TOP1, hits give low values",0.456 (active)
same,normalized growth,"S. cerevisiae deletion strains, locus YOL012C, strain htz1",1.01
same,normalized growth,"S. cerevisiae deletion strains, locus YOL147C, strain pex11, hits give low values",0.839 (active)
same,normalized growth,"S. cerevisiae deletion strains, locus YOR001W, strain rrp6, hits give low values",0.967
same,normalized growth,"S. cerevisiae deletion strains, locus YOR061W, strain CKA2, hits give low values",0.879 (active)
same,normalized growth,"S. cerevisiae deletion strains, locus YOR069W, strain VPS5, hits give low values",0.896 (active)
same,normalized growth,"S. cerevisiae deletion strains, locus YOR070C, strain gyp1, hits give low values",0.989
same,normalized growth,"S. cerevisiae deletion strains, locus YOR080W, strain dia2, hits give low values",0.97
same,normalized growth,"S. cerevisiae deletion strains, locus YOR083W, strain WHI5, hits give low values",0.929
same,normalized growth,"S. cerevisiae deletion strains, locus YOR106W, strain vam3, hits give low values",0.914
same,normalized growth,"S. cerevisiae deletion strains, locus YOR136W, strain idh2, hits give low values",0.938
same,normalized growth,"S. cerevisiae deletion strains, locus YOR144C, strain elg1, hits give low values",0.86 (active)
same,normalized growth,"S. cerevisiae deletion strains, locus YOR184W, strain ser1, hits give low values",0.609 (active)
same,normalized growth,"S. cerevisiae deletion strains, locus YOR231W, strain MKK1, hits give low values",0.964
same,normalized growth,"S. cerevisiae deletion strains, locus YOR265W, strain rbl2, hits give low values",0.976
same,normalized growth,"S. cerevisiae deletion strains, locus YOR270C, strain vph1, hits give low values",0.911
same,normalized growth,"S. cerevisiae deletion strains, locus YOR290C, strain snf2, hits give low values",0.971
same,normalized growth,"S. cerevisiae deletion strains, locus YOR316C, strain cot1, hits give low values",0.993
same,normalized growth,"S. cerevisiae deletion strains, locus YPL051W, strain arl3, hits give low values",0.956
same,normalized growth,"S. cerevisiae deletion strains, locus YPL078C, strain atp4, hits give low values",0.901
same,normalized growth,"S. cerevisiae deletion strains, locus YPL106C, strain sse1, hits give low values",0.975
same,normalized growth,"S. cerevisiae deletion strains, locus YPL240C, strain hsp82, hits give low values",0.981
same,normalized growth,"S. cerevisiae deletion strains, locus YPL241C, strain CIN2, hits give low values",0.988
same,normalized growth,"S. cerevisiae deletion strains, locus YPL256C, strain CLN2, hits give low values",0.992
same,normalized growth,"S. cerevisiae deletion strains, locus YPR119W, strain clb2, hits give low values",0.981
same,normalized growth,"S. cerevisiae deletion strains, locus YPR141C, strain kar3, hits give low values",0.978
same,normalized growth,"S. cerevisiae deletion strains, locus YPR163C, strain tif3, hits give low values",0.91 (active)
same,normalized growth,"S. cerevisiae deletion strains, locus YPR167C, strain met16, hits give low values",0.854 (active)
same,normalized growth,"S. cerevisiae deletion strains, strain wtn01, hits give low values",0.837 (active)
same,normalized growth,"S. cerevisiae strains, strain wild type, hits give low values",0.877 (active)
